The whole screen tested about 360,000 compounds, of which about 5,000 (1.4%) were called active.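 The calls were made as follows: active = inhibition of 50% or more, scaled per plate between neutral and stimulator controls; inactive = the rest.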 For the sample, actives were picked, then their nearest neighbours and some compounds at random.

Data on 91 compounds can be found in PubChem BioAssay AID602449 (Sanford-Burnham Center for Chemical Genomics, 2012).

The assay is described as follows: blockers of Ca2+-induced mitochondrial swelling – biochemical, isolated mouse mitochondria, absorbance, primary screen (AID 602449).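 Also: 0% = DMSO wells given calcium and 100% = 1 mM EGTA wells.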 The following applies: 30 min, at 10 µM, stronger effect = higher value.
The inhibition is the change of the read-out against control, counted positive when it falls. Take `O=C(CN1C(=O)CC(c2ccccc2)=Nc2ccccc21)NC1CCCCC1`: the inhibition was -0.4% (inactive).

For `COc1ccc(NS(=O)(=O)c2cc(NC(=O)C3CCCCC3)ccc2N2CCOCC2)cc1`, the inhibition was -0.4% (inactive).

Turning to `Cc1nc(CNS(=O)(=O)c2ccc(Oc3ccccc3)cc2)cs1`, the inhibition is 88.7% (active).

As to `O=C(CCCC(=O)N1CCN(c2cccc(Cl)c2)CC1)c1ccccc1`, the inhibition was -0.6% (inactive).

As to `CC(=O)Oc1ccc(OC(C)=O)c2c1C1C=CC2CC1`, the inhibition was -0.2% (inactive).

As for `Cc1nc2c(OCc3cccc(Cl)c3)cccn2c1N(C)CC1CC1`, the inhibition was 88.2% (active).

Take `COC(=O)[C@@]12C[C@@H](CC(=O)NCCCCc3ccccc3)C(=O)N(Cc3ccccc3)C1=CCC(C)(C)C2`: the inhibition is -0.7% (inactive).

As for `CC(C)NS(=O)(=O)c1ccc(NC(=O)C2CCCCC2)cc1`, the inhibition is -1.2% (inactive).

Take `NC(=O)Cn1c(=O)oc2ccccc21`: the inhibition is -0.1% (inactive).

Regarding `COC(=O)[C@@]1(Cc2ccc(F)cc2)[C@H]2c3cc(C(=O)N(C)C)n(CCc4c[nH]c5ccc(OC)cc45)c3C[C@H]2CN1C(=O)c1ccccc1`, the inhibition is -3.6% (inactive).

In the case of `O=C(Nc1ccc(Cl)cc1)Nc1ccc(Oc2cccnc2)nc1`, the inhibition is 82.5% (active).

On to `COc1ccccc1C(=O)Nc1ccc(Nc2ccccc2)cc1`, for which the inhibition was 0.9% (inactive).

`CC(=O)c1c(C)oc2ccc(NS(=O)(=O)c3ccc(C(=O)O)cc3)cc12`: the inhibition is 0.1% (inactive).

In the case of `Cc1nc2c(OCc3ccc(Cl)cc3Cl)cccn2c1N(C)CC1CC1`, the inhibition is 82.3% (active).

Take `O=C(NC1CCCC1)C1c2ccccc2OCC(=O)N1CC(F)(F)F` (stereo unspecified): the inhibition is -0.2% (inactive).

For `COC(=O)c1cccc(-n2[nH]nnc2=S)c1`, the inhibition is 0.4% (inactive).

For `COc1cccc(/C=C(/CC(=O)Nc2ccc(N3CCOCC3)cc2)c2nc3ccccc3s2)c1`, the inhibition was -0.3% (inactive).

Turning to `O=C(CSc1nc2ccc([N+](=O)[O-])cc2[nH]1)c1ccc(Cl)cc1`, the inhibition is 104% (active).

Consider `CC(C)(C)c1ccc(CCC2OCC(CN3CCOCC3)O2)cc1` (stereo unspecified), for which the inhibition was 3.3% (inactive).

For the compound `CCCc1ccc(-c2c(C)sc(NC(=O)c3ccnn3C)c2C#N)cc1`, the inhibition was 99.7% (active).

Regarding `COC(=O)Nc1nc2ccc(Sc3ccccc3)cc2[nH]1`, the inhibition was 1.2% (inactive).

As for `CCCNC(=O)CN(Cc1ccccc1F)S(=O)(=O)c1ccc(C)cc1`, the inhibition is 1.8% (inactive).

With `Nc1ccc(OCC(O)C[n+]2ccc(CCS(=O)(=O)[O-])cc2)cc1` (stereo unspecified), the inhibition was -2.1% (inactive).

With `O=C(COC(=O)c1ccccc1NC(=O)c1ccco1)Nc1ccc2c(c1)OC(F)(F)O2`, the inhibition was 60.9% (active).

Consider `CC(=O)N(CC1CCCO1)C1(C(=O)NC2CCCC2)CCCCC1` (stereo unspecified), for which the inhibition is 1.8% (inactive).

In the case of `CCC(C)NC(=O)N[C@@H](CCSC)C(=O)O` (stereo partly specified), the inhibition is -0.7% (inactive).

Take `COC(=O)Nc1ncc(CN2C(=O)c3ccccc3C2=O)s1`: the inhibition is -1.2% (inactive).

Take `C=CCn1c(N)cc(=O)nc1SCC(=O)Nc1cccc2ccccc12`: the inhibition is 0.1% (inactive).

For `Cc1cc(C)cc(OCC(=O)Nc2nc3ccc([N+](=O)[O-])cc3s2)c1`, the inhibition is 50.4% (active).

Regarding `CN(C)CCCN1C(=O)CSC1c1ccc([N+](=O)[O-])cc1` (stereo unspecified), the inhibition is -0.2% (inactive).

Consider `COc1ccc(OC)c(S(=O)(=O)N(C)CC(=O)N2CCN(c3ccccc3)CC2)c1`, for which the inhibition is -2.8% (inactive).

Consider `Cc1nn(-c2ccccc2)c(CC(C)(C)C(=O)O)c1C(=O)O`, for which the inhibition is -5.4% (inactive).

With `COc1nc(NC2CCCCC2)nc(N2CCCCCC2)n1`, the inhibition is 20.8% (inactive).

Take `COc1cccc(C(=O)Nc2nnc(S(=O)(=O)N3CCOCC3)s2)c1`: the inhibition is -1% (inactive).

As for `O=C(CNC(=O)c1ccccc1Br)NNC(=O)c1cccs1`, the inhibition is -3.3% (inactive).

In the case of `O=C(NNS(=O)(=O)c1ccc(F)cc1)c1ccc([N+](=O)[O-])cc1Cl`, the inhibition is -0.9% (inactive).

As to `CCNS(=O)(=O)c1ccc(NC(=O)Nc2cccc(C(F)(F)F)c2)cc1`, the inhibition is 93.6% (active).

For the compound `O=C(Nc1ccc(Cl)cc1)c1csc([C@@H]2O[C@H](CO)[C@H](O)[C@H](O)[C@H]2O)n1`, the inhibition is -4.4% (inactive).

With `OCCC1CN(Cc2ccc3nsnc3c2)CCN1C1CCCC1` (stereo unspecified), the inhibition is 2.1% (inactive).

Turning to `CC(C)CNC(=S)Nc1ccc(F)cc1`, the inhibition was 2.1% (inactive).

For the compound `CCOC(=O)/C(N=Nc1cc(C(=O)O)cc(C(=O)O)c1)=C(\O)CCl`, the inhibition was -2.4% (inactive).

As to `Cc1c(NC(=S)NCc2ccc(F)cc2)cccc1[N+](=O)[O-]`, the inhibition was 96.5% (active).

For the compound `COc1ccc(NC(=S)NCc2cccs2)c(OC)c1`, the inhibition is 2.2% (inactive).

With `CCc1ccc(NC(=O)Nc2ccncc2)cc1`, the inhibition was 63.6% (active).

As to `COC(=O)c1sccc1NS(=O)(=O)c1ccc(F)cc1F`, the inhibition is 1.6% (inactive).

Take `COc1cccc(NC(=O)CN(C)C(=O)CSC(=S)N2CCCC2)c1`: the inhibition was -0.1% (inactive).

For `COc1ccc(N2CCN(C(=O)[C@@H](NC(=O)c3cc(OC)cc(OC)c3)C(C)C)CC2)cc1`, the inhibition was 0.3% (inactive).

Regarding `CC(=O)c1cccc(NC(=O)[C@@H](NC(N)=O)C(C)C)c1`, the inhibition is 0.5% (inactive).

Turning to `Cc1ccc(CNC(=O)CCC(=O)N2CC(C)Sc3ccccc32)cc1` (stereo unspecified), the inhibition was -1.8% (inactive).

Regarding `CN(Cc1cccs1)C(=O)Cc1c[nH]c2ccccc12`, the inhibition was 0.8% (inactive).

Turning to `Cc1ccc(C(CNC(=O)Nc2ccccc2)N2CCN(C)CC2)cc1` (stereo unspecified), the inhibition is 2% (inactive).

`FC(F)Oc1ccccc1NC(=S)Nc1cccc(Cl)c1Cl`: the inhibition is 50.2% (active).

On to `COc1cc(S(=O)(=O)Nc2ncn[nH]2)ccc1Cl`, for which the inhibition is -1.7% (inactive).

Consider `Cn1c2c(c(=O)n(C)c1=O)C(c1cccc(F)c1)C(C#N)=C(N)O2` (stereo unspecified), for which the inhibition was 1.8% (inactive).

Take `CCOC(=O)NC(C(F)(F)F)(C(F)(F)F)P(=O)(c1ccccc1)c1ccccc1`: the inhibition was -3.1% (inactive).

For the compound `COc1ccc(CCC(C)N2CCc3ccccc3C2)cc1` (stereo unspecified), the inhibition is -0.5% (inactive).

For `Cc1ccc(N(Cc2ccccc2O)C(=O)c2ccccc2F)cc1`, the inhibition was 0.4% (inactive).

`COc1cc(C(=O)NCc2cc3cc(Cl)ccc3n2C)cc(OC)c1OC`: the inhibition was 0.7% (inactive).

In the case of `O=C(COc1ccccc1Cl)N1N=C(c2cccs2)CC1c1ccco1` (stereo unspecified), the inhibition is -0.8% (inactive).

Consider `Cc1c2cnn(CC(=O)NCCCN3CC(C)CC(C)C3)c(=O)c2c(C)n1Cc1ccc(Cl)cc1` (stereo unspecified), for which the inhibition is -0.1% (inactive).

In the case of `O=C(NCc1ccncc1)C1CCN(C(=O)c2cccc(Cl)c2)CC1`, the inhibition was 0.5% (inactive).

`COc1ccc(NC(=O)Nc2ccc3nsnc3c2)cc1`: the inhibition was 87.9% (active).

For the compound `O=C(c1ccc(N2CCOCC2)c([N+](=O)[O-])c1)N1CCN(c2ccccc2F)CC1`, the inhibition was 0% (inactive).

`N/C(=N\OC(=O)CCCC(=O)O)c1ncc(C(F)(F)F)cc1Cl`: the inhibition was -0.2% (inactive).

Turning to `Cc1nc(NCCN)c(C#N)c2c1COC(C)(C)C2`, the inhibition was -1% (inactive).

As to `O=C(O)/C=C/c1ccc(S(=O)(=O)N2CCCCCC2)cc1`, the inhibition was -1.1% (inactive).

Take `CCOC(=O)c1c(NC(=O)CNC2CCCc3ccccc32)sc(C(N)=O)c1C` (stereo unspecified): the inhibition was 0.8% (inactive).

With `COc1cc(C(=O)NCc2ccc3c(c2)cc(C)n3C)cc(OC)c1OC`, the inhibition was 1.2% (inactive).

As for `C/C(=N\Nc1nc2ccccc2[nH]1)c1cccs1`, the inhibition was 1.1% (inactive).

`Cc1cc(F)ccc1N1CCC(N2CCN(C)C(CCO)C2)CC1` (stereo unspecified): the inhibition is 0% (inactive).

For the compound `O=C(NC1CCN(Cc2ccccc2)CC1)c1ccc(Oc2cc(Cl)cc(Cl)c2)o1`, the inhibition was 10.6% (inactive).

Turning to `O=C(c1cc(-c2cccc(O)c2)on1)N1CCc2ccccc2C1`, the inhibition was 59.3% (active).

Turning to `COc1cccc(NC(=O)Cn2cnc3sc(C)c(S(=O)(=O)N4CCN(C)CC4)c3c2=O)c1`, the inhibition is 0.8% (inactive).

As to `O=S(=O)([N-]c1nc2ccccc2nc1-[n+]1ccc(Cc2ccccc2)cc1)c1ccc(Br)s1`, the inhibition is 5% (inactive).

Consider `CC(=O)Nc1nc2c(s1)C(=O)NCC(C)(C)C2`, for which the inhibition was 0% (inactive).

For `Cc1occc1-c1nnc(SCC(=O)NC2(C#N)CCCC2)n1C`, the inhibition was -0.8% (inactive).

For `O=C(CCC(=O)N1CCN(S(=O)(=O)c2ccc(Cl)cc2)CC1)NCc1cccc(C(F)(F)F)c1`, the inhibition is -2.6% (inactive).

As for `CCOC(=O)c1ccc(NC(=O)CCn2c(=O)oc3ccccc32)cc1`, the inhibition was 0.1% (inactive).

As for `CC1(C)OC(=O)C2=C(C[C@@H](C3CC3)O[C@H]2CCc2cccc(Cl)c2)O1`, the inhibition was 1% (inactive).

In the case of `COc1ccc2oc(C(=O)N(CC(C)C)C3CCS(=O)(=O)C3)c(C)c2c1` (stereo unspecified), the inhibition is -1.1% (inactive).

Consider `O=C(CC(O)(C(F)(F)F)C(F)(F)F)Nc1ccc(Cl)c(Cl)c1`, for which the inhibition is 84.6% (active).

As for `COc1cc(NC(=S)NCc2ccc(S(N)(=O)=O)cc2)cc(OC)c1`, the inhibition was -1% (inactive).

For the compound `Cn1nccc1NC(=O)Nc1ccc(OC(F)(F)F)cc1`, the inhibition was 60.1% (active).

For `Cc1cc(C)c(C(=O)CSc2nc(C)cc(=O)[nH]2)c(C)c1`, the inhibition is 0.6% (inactive).

With `CCOc1cc(-c2noc(CCCC(=O)NC3CCCCC3)n2)ccc1OC`, the inhibition is 0.3% (inactive).

Turning to `COCCNc1nc(Nc2ccccc2Cl)c2sc(-c3ccccc3)cc2n1`, the inhibition is 2.1% (inactive).

As to `CCC(C)(C)NC(=O)CN(C(=O)C(=O)Nc1ccc2c(c1)OCCO2)C(C)(C)CC`, the inhibition is -1% (inactive).

Turning to `Cc1ccc(C(=O)NC2CCN(C(=O)Nc3ccc(F)cc3)CC2)cc1`, the inhibition was -0.9% (inactive).

As for `Cc1cc(C)c2c(Cn3ccnc3)cc(=O)oc2c1`, the inhibition was -1.5% (inactive).

Take `Cc1cc(C(=O)CSc2nc(N)cc(=O)[nH]2)c(C)n1Cc1ccco1`: the inhibition was 64.3% (active).

Consider `O=C(CSc1nnc(-c2cccs2)n1Cc1ccco1)c1ccc2c(c1)OCO2`, for which the inhibition was -1.2% (inactive).
